“And” between values parts separate entries of the source, which are not always exact repeats. Equal values may be shown once. In all, about 5,500 compounds went through this assay and about 2,000 (36%) were called active. Not shown: some 18% with an inconclusive outcome. Rule as the data show it: active = normalized growth mostly below about 0.91 (no sharp cut-off); inconclusive = no clear call, values can overlap the other calls; inactive = mostly above about 0.92. Some of the results follow.
Test: chemical genetic growth profiling, strain panel (AID 1159580);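 also: tested at 20 µM; growth read once vehicle control cultures reached saturation at 30 °C; 1 = growth at the plate median or of vehicle wells; lower values mean less growth of the strain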
Settings: S. cerevisiae deletion strains, growth OD

Measured: normalized growth

O=NN(CCCl)C(=O)NCCCl
inactive: locus YJR075W, strain HOC1, active compounds read low 0.995 | locus YKL068W, active compounds read low 0.997 | locus YKL085W, strain MDH1 (second series), active compounds read low 0.994 | locus YKL085W, strain MDH1, active compounds read low 0.994 | locus YKL190W, strain CNB1, active compounds read low 1.03 | locus YKR001C, strain vps1, active compounds read low 0.904 | locus YKR026C, strain gcn3, active compounds read low 0.983 | locus YKR091W, strain srl3, active compounds read low 0.975 | locus YLL001W, strain dnm1, active compounds read low 0.963 | locus YLL026W, active compounds read low 0.973 | locus YLL041C, strain sdh2, active compounds read low 0.957 | locus YLR027C, strain aat2, active compounds read low 0.934 | locus YLR039C, strain RIC1, active compounds read low 1.08 | locus YLR058C, strain SHM2, active compounds read low 0.984 | locus YLR102C, strain apc9, active compounds read low 0.99 | locus YLR258W, strain gsy2, active compounds read low 0.965 | locus YLR262C, strain YPT6 (second series), active compounds read low 0.939 | locus YLR262C, strain YPT6, active compounds read low 0.988 | locus YLR268W, strain sec22, active compounds read low 0.957 | locus YLR330W, strain CHS5, active compounds read low 0.989 | locus YLR342W, strain FKS1 (second series), active compounds read low 0.967 | locus YLR342W, strain FKS1, active compounds read low 0.958 | locus YLR370C, strain arc18, active compounds read low 0.972 | locus YLR371W, strain rom2, active compounds read low 0.972 | locus YLR384C, strain iki3, active compounds read low 0.96 | locus YML016C, strain PPZ1, active compounds read low 0.989 | locus YML032C, strain rad52, active compounds read low 0.915 | locus YML124C, strain tub3, active compounds read low 0.997 | locus YMR078C, strain ctf18, active compounds read low 0.98 | locus YMR125W, strain sto1, active compounds read low 0.961 | locus YMR129W, active compounds read low 0.967 | locus YMR205C, strain PFK2, active compounds read low 0.878 | locus YMR223W, strain ubp8, active compounds read low 0.918 | locus YMR231W, strain pep5, active compounds read low 0.973 | locus YMR263W, strain SAP30, active compounds read low 0.948 and 0.997 | locus YMR307W, strain GAS1, active compounds read low 0.781 and 0.985 | locus YNL067W, strain RPL9B, active compounds read low 0.947 | locus YNL175C, strain NOP13, active compounds read low 0.984 | locus YNL197C, strain WHI3, active compounds read low 1.01 | locus YNL209W, strain ssb2, active compounds read low 0.965 | locus YNL224C, strain SQS1, active compounds read low 1 | locus YNL233W, strain BNI4, active compounds read low 0.959 | locus YNL271C, strain bni1, active compounds read low 0.947 | locus YNL307C, strain MCK1, active compounds read low 0.96 | locus YNL322C, strain KRE1, active compounds read low 1 | locus YNR049C, strain mso1, active compounds read low 0.964 | locus YNR052C, strain pop2, active compounds read low 0.994 | locus YOL006C, strain TOP1, active compounds read low 0.789 | locus YOL012C, strain htz1 0.791 | locus YOL147C, strain pex11, active compounds read low 0.981 | locus YOR061W, strain CKA2, active compounds read low 0.996 | locus YOR069W, strain VPS5, active compounds read low 0.996 | locus YOR070C, strain gyp1, active compounds read low 0.968 | locus YOR080W, strain dia2, active compounds read low 0.924 | locus YOR083W, strain WHI5 (second series), active compounds read low 1.01 | locus YOR136W, strain idh2, active compounds read low 0.967 | locus YOR144C, strain elg1, active compounds read low 0.984 | locus YOR265W, strain rbl2, active compounds read low 0.957 | locus YOR290C, strain snf2, active compounds read low 0.872 | locus YOR316C, strain cot1, active compounds read low 0.989 | locus YPL051W, strain arl3, active compounds read low 0.942 | locus YPL055C, strain LGE1, active compounds read low 0.777 | locus YPL078C, strain atp4, active compounds read low 0.918 | locus YPL106C, strain sse1, active compounds read low 1.05 | locus YPL240C, strain hsp82, active compounds read low 0.976 | locus YPR119W, strain clb2, active compounds read low 0.992 | locus YPR141C, strain kar3, active compounds read low 0.991 | locus YPR163C, strain tif3, active compounds read low 0.984 | locus YPR167C, strain met16, active compounds read low 0.991
active: locus YJR066W, strain TOR1, active compounds read low 0.389 | locus YKL009W, strain mrt4, active compounds read low 0.851 | locus YKL160W, strain elf1, active compounds read low 0.86 | locus YLR113W, strain HOG1, active compounds read low 0.312 | locus YLR221C, strain rsa3, active compounds read low 0.851 | locus YLR320W, strain mms22, active compounds read low 0.589 | locus YLR357W, strain rsc2, active compounds read low 0.813 | locus YLR418C, strain cdc73, active compounds read low 0.601 | locus YML120C, strain ndi1, active compounds read low 0.852 | locus YMR058W, strain fet3, active compounds read low 0.878 | locus YNL071W, strain lat1, active compounds read low 0.914 | locus YNL183C, strain NPR1, active compounds read low 0.368 | locus YNL248C, strain rpa49, active compounds read low 0.763 | locus YNL250W, strain rad50, active compounds read low 0.852 | locus YNL298W, strain CLA4, active compounds read low 0.888 | locus YNL322C, strain KRE1 (second series), active compounds read low 0.764 | locus YOR001W, strain rrp6, active compounds read low 0.751 | locus YOR083W, strain WHI5, active compounds read low 0.844 | locus YOR106W, strain vam3, active compounds read low 0.786 | locus YOR184W, strain ser1, active compounds read low 0.783 | locus YOR231W, strain MKK1, active compounds read low 0.295 | locus YOR270C, strain vph1, active compounds read low 0.638 | locus YPL256C, strain CLN2, active compounds read low 0.352 | strain wtn01, active compounds read low 0.853

From PubChem BioAssay AID1159580 (chemical genetic matrix, 2015)
